Values without a mark were called inactive. Inconclusive results are not listed. Where a call stands in place of a potency, no number is given. Activity calls are given as the source filed them. Unless noted, calls come from the whole dose curve; as a rule, active = well fitted curve in the direction sought with a large enough effect in the repeat runs; inconclusive = weak or mixed curves; inactive = no such curve, though single readings can be large; an effect the other way counts as inactive or inconclusive.
Legend:
[1] = qHTS assay to identify small molecule antagonists of the estrogen receptor alpha (ER-alpha) signaling pathway using the BG1 cell line in the presence of 0.1 nM 17-beta-estradiol - cell viability counter screen (AID 1259241); note: nearly all actives have a fitted effect of over 40% in size
In short: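 Measures cytotoxicity alongside the ER-alpha antagonist readout: VM7Luc4E2 cells, charcoal-stripped serum, 0.1 nM 17beta-estradiol final, 22 hr compound incubation at 37C, CellTiter-Fluor fluorescence.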

[2] = qHTS assay to identify small molecule antagonists of the androgen receptor (AR) signaling pathway using the MDA cell line in the presence of 0.5 nM R1881 - cell viability counter screen (AID 1259242); note: nearly all actives have a fitted effect of over 45% in size; note: potency is the fitted concentration of half-maximal effect
In short: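 qHTS format. MDA-kb2 (MMTV-luc, AR/GR responsive) + cpd + 0.5 nM R1881 final, 16 hr 37C/0% CO2 → CellTiter-Fluor 30 min → fluorescence intensity.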

[3] = target: Androgen receptor (Homo sapiens) (UniProt P10275); assay: qHTS assay to identify small molecule antagonists of the androgen receptor (AR) signaling pathway using the MDA cell line in the presence of 0.5 nM R1881 (AID 1259243); note: nearly all actives have a fitted effect of over 50% in size; note: potency is the fitted concentration of half-maximal effect
In short: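 Antagonist mode quantitative HTS in MDA-kb2 MMTV-luciferase cells, agonist R1881 at 0.5 nM final, 16 hr exposure at 37C and 0% CO2, luminescent detection.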

[4] = target: Estrogen receptor (Homo sapiens) (UniProt P03372); assay: qHTS assay to identify small molecule antagonists of the estrogen receptor alpha (ER-alpha) signaling pathway using the BG1 cell line in the presence of 0.1 nM 17-beta-estradiol (AID 1259244); note: nearly all actives have a fitted effect of over 50% in size; note: potency is the fitted concentration of half-maximal effect
In short: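 Reporter is a stably transfected luciferase under four estrogen responsive elements in VM7Luc4E2 cells expressing native full-length ER-alpha; inhibition of 0.1 nM (final) 17beta-estradiol-driven signal over 22 h is read by luminescence.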

[5] = qHTS assay to identify small molecule HDAC inhibitors (AID 1259364);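 note: wild-type HCT-116 cells with endogenous class I/II HDAC activity; top concentration of the series differs between compounds; nearly all actives have a fitted effect of over 45% in size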
In short: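 Quantitative high-throughput format: overnight-seeded HCT-116 cells got compounds for 2 hr at 37C; HDAC-Glo I/II reagent added, 30 min RT, luminescence measured.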

[6] = qHTS assay to identify small molecule HDAC inhibitors - cell viability counter screen (AID 1259365); note: series mostly up to about 92 µM; nearly all actives have a fitted effect of over 50% in size
In short: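 Following a 2hr exposure of overnight-plated wild-type HCT-116 cells to DMSO-delivered compounds, CellTiter-Glo was added and luminescence recorded after 30min at room temperature.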

[7] = qHTS assay to identify small molecule antagonists of the sonic hedgehog signaling (Shh) pathway - cell viability counter screen (AID 1259367); note: nearly all actives have a fitted effect of over 55% in size
In short: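 CellTiter-Fluor signal in conditioned medium-stimulated 3T3 Gli1-Luc cells, 23 hr compound exposure, 37C.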

[8] = qHTS assay to identify small molecule agonists of the sonic hedgehog signaling (Shh) pathway - cell viability counter screen (AID 1259366); note: nearly all actives have a fitted effect of over 50% in size
In short: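 After a 4hr attachment at 37C, NIH/3T3 cells bearing an integrated Gli1-driven luciferase reporter were dosed with compounds. Treatment lasted 24hr, with the final hour including CellTiter-Fluor for a fluorescence viability measurement.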

[9] = qHTS assay to identify small molecule agonists of the sonic hedgehog signaling (Shh) pathway (AID 1259368; calls by dose curve;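 note: NIH/3T3-derived 3T3Gli1-Luc cells carrying a stable Gli1-driven firefly luciferase reporter; series mostly up to about 92 µM; nearly all actives have a fitted effect of over 15% in size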)
In short: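 Quantitative high-throughput format using a Gli1-driven firefly luciferase reporter line derived from NIH/3T3 cells. After a 24 hr compound treatment at 37 C and 5% CO2, luminescence reported Gli1 response element activity.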

[10] = qHTS assay to identify small molecule phospholipidosis (PLD) inducers (AID 1259344; active = well fitted curve in the direction sought with a large enough effect; an effect the other way counts as inactive or inconclusive)
In short: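 Accumulated phospholipid, stained red by LipidTOX during 24 h compound treatment of HepG2 cells at 37 C, is quantified from images as pit number and intensity, normalised per cell using Hoechst-stained nuclei.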

Chain of Estrogen receptor (Homo sapiens) (P03372 whole entry, looked up): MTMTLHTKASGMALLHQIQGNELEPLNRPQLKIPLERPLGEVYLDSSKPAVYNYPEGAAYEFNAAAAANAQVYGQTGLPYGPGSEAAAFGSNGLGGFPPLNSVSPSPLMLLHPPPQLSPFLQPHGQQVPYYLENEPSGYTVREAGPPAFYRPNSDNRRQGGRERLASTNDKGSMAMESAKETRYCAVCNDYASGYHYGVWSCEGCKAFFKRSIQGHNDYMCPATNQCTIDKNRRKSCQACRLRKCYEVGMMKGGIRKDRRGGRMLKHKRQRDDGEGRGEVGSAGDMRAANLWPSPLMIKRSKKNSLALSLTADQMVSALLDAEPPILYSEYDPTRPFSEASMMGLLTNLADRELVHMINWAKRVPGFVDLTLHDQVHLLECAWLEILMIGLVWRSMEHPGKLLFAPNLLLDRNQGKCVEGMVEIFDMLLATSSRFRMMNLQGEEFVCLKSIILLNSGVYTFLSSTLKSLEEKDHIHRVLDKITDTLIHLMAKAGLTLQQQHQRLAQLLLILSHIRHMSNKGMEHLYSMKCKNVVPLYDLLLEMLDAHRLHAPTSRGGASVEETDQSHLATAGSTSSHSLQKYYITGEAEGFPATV
Chain of Androgen receptor (Homo sapiens) (P10275 whole entry, looked up): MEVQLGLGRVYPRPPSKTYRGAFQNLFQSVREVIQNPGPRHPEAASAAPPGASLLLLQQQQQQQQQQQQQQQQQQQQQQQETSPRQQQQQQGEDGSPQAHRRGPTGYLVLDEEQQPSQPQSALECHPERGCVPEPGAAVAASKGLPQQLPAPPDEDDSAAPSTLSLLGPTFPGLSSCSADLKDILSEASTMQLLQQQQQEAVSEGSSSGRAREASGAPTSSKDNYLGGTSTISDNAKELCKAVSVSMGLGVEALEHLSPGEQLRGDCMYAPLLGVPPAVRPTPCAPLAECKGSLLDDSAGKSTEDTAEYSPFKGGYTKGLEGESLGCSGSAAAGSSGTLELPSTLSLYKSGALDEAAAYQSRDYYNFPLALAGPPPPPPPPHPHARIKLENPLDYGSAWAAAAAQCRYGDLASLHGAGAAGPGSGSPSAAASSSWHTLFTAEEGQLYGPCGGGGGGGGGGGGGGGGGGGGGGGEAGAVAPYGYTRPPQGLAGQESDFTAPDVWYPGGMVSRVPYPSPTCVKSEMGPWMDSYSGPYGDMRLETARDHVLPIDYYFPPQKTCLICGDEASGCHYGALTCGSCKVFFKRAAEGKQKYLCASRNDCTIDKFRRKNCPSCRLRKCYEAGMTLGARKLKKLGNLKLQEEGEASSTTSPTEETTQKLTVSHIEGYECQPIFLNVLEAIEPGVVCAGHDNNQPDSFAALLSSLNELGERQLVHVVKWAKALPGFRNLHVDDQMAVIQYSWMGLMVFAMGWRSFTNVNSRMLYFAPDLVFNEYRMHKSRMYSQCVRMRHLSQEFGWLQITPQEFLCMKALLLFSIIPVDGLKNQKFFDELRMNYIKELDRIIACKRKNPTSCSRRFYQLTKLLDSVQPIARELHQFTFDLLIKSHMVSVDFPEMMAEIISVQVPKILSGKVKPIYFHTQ

CNC(=S)NC
Potency [1]: inactive | Potency [2]: inactive | Potency [3]: inactive | Potency [4]: inactive | Potency [5]: inactive | Potency [6]: inactive | Potency [7]: inactive

Cn1c(=O)c2c(ncn2CC(=O)O)n(C)c1=O
Potency [1]: inactive | Potency [2]: inactive | Potency [3]: inactive | Potency [4]: inactive | Potency [5]: inactive | Potency [6]: inactive | Potency [8]: inactive | Potency [7]: inactive | Potency [9]: inactive

CCCOC(=O)c1ccc(N)cc1
Potency [1]: inactive | Potency [2]: inactive | Potency [3]: inactive | Potency [4]: inactive | outcome [10]: inactive | Potency [5]: inactive | Potency [8]: inactive | Potency [7]: inactive | Potency [9]: inactive

Oc1ccc(Nc2ccccc2)cc1
Potency [1]: inactive | Potency [2]: inactive | Potency [3]: 30.6 µM (active) | Potency [4]: inactive | Potency [5]: inactive | Potency [6]: inactive | Potency [8]: inactive | Potency [7]: inactive | Potency [9]: inactive

CC(=O)OCC(=O)[C@H]1CC[C@H]2[C@@H]3CCC4=CC(=O)CC[C@]4(C)[C@H]3CC[C@]12C
Potency [1]: inactive | Potency [2]: inactive | Potency [3]: inactive | Potency [4]: inactive | Potency [5]: inactive | Potency [6]: inactive | Potency [8]: inactive | Potency [7]: inactive | Potency [9]: inactive

C[N+](C)(C)CCOC(N)=O
Potency [1]: inactive | Potency [2]: inactive | Potency [3]: inactive | outcome [10]: inactive | Potency [5]: inactive | Potency [6]: inactive | Potency [8]: inactive | Potency [7]: inactive

CCCOC(=O)c1ccc(C(=O)OCCC)nc1
Potency [1]: inactive | Potency [2]: inactive | Potency [3]: inactive | Potency [4]: inactive | Potency [6]: inactive | Potency [8]: inactive | Potency [7]: inactive | Potency [9]: inactive

CC(=O)[C@H]1CC[C@H]2[C@@H]3C[C@H](C)C4=CC(=O)CC[C@]4(C)[C@H]3[C@@H](O)C[C@]12C
Potency [1]: inactive | Potency [2]: inactive | Potency [3]: inactive | outcome [10]: inactive | Potency [5]: inactive | Potency [6]: inactive | Potency [8]: inactive | Potency [7]: inactive

O=C(O)Cc1ccc(-c2ccccc2)cc1
Potency [1]: inactive | Potency [2]: inactive | Potency [3]: inactive | Potency [4]: inactive | outcome [10]: inactive | Potency [8]: inactive | Potency [7]: inactive | Potency [9]: inactive

CC(C)CCCC(=O)O
Potency [1]: inactive | Potency [2]: inactive | Potency [3]: inactive | Potency [4]: inactive | Potency [5]: inactive | Potency [6]: inactive | Potency [7]: inactive | Potency [9]: inactive

OCC1CC=CCC1 (stereo not drawn)
Potency [1]: inactive | Potency [2]: inactive | Potency [3]: inactive | Potency [4]: inactive | Potency [5]: inactive | Potency [7]: inactive | Potency [9]: inactive

CCCc1c(OCCCOc2ccc(OCC(=O)O)cc2)ccc(C(C)=O)c1O
Potency [1]: inactive | Potency [2]: inactive | Potency [3]: inactive | Potency [4]: inactive | Potency [5]: inactive | Potency [6]: inactive | Potency [8]: inactive | Potency [7]: inactive | Potency [9]: inactive

CCOCCn1c(C2CCN(CCc3ccc(C(C)(C)C(=O)O)cc3)CC2)nc2ccccc21
Potency [1]: inactive | Potency [2]: inactive | Potency [3]: inactive | Potency [4]: inactive | Potency [5]: inactive | Potency [6]: inactive | Potency [7]: inactive | Potency [9]: inactive

CC(C)(O)c1ccccc1CC[C@@H](SCC1(CC(=O)O)CC1)c1cccc(/C=C/c2ccc3ccc(Cl)cc3n2)c1
Potency [1]: inactive | Potency [2]: inactive | Potency [3]: inactive | Potency [4]: inactive | outcome [10]: inactive | Potency [5]: inactive | Potency [6]: inactive | Potency [8]: inactive | Potency [7]: inactive | Potency [9]: inactive

O=C(CCCCCCCCC#CI)Oc1ccccc1
Potency [1]: inactive | Potency [2]: inactive | Potency [3]: inactive | PLD induction [10]: 8.17% [at 7.66 µM] | Potency [5]: inactive | Potency [6]: inactive | Potency [8]: inactive | Potency [7]: inactive | Potency [9]: inactive

CCC(C(=O)OCCN(CC)CC)c1ccccc1 (stereo not drawn)
Potency [1]: inactive | Potency [2]: inactive | Potency [3]: inactive | Potency [4]: inactive | outcome [10]: inactive | Potency [5]: inactive | Potency [6]: inactive | Potency [7]: inactive | Potency [9]: inactive

CN1CCCN=C1/C=C/c1cccs1
Potency [1]: inactive | Potency [2]: inactive | Potency [4]: inactive | outcome [10]: inactive | Potency [5]: inactive | Potency [6]: inactive | Potency [8]: inactive | Potency [7]: inactive

CC1(C)C2=CCCC(C)(C)[C@]23CC[C@H]1C3
Potency [1]: inactive | Potency [2]: inactive | Potency [3]: inactive | Potency [5]: inactive | Potency [6]: inactive | Potency [7]: inactive | Potency [9]: inactive

CN1CCN(c2c(F)cc3c(=O)c(C(=O)O)cn4c3c2OCN4C)CC1
activity change, negative = cytotoxicity [1]: 0.712% [at 19 µM] | viability change, negative = cytotoxic [2]: 0.172% [at 19 µM] | activity change, negative = inhibition [4]: 2.06% [at 19 µM] | outcome [10]: inactive | activity change, negative = inhibition [5]: 8.76% [at 19 µM] | activity change, negative = cytotoxicity [6]: -3.29% [at 19 µM] | viability change, negative = cytotoxic [7]: -1.18% [at 19 µM] | activity change [9]: -1.02% [at 18.9 µM, hits give high values]

CCc1nn(CCCN2CCN(c3cccc(Cl)c3)CC2)c(=O)n1CCOc1ccccc1
Potency [1]: inactive | Potency [2]: 26.6 µM (active) | Potency [4]: 11.9 µM (active) | outcome [10]: inactive | Potency [5]: inactive | Potency [6]: inactive | Potency [8]: inactive | Potency [7]: inactive | Potency [9]: inactive

c1cnc2c(n1)CCCC2
Potency [1]: inactive | Potency [2]: inactive | Potency [3]: inactive | Potency [5]: inactive | Potency [6]: inactive | Potency [7]: inactive | Potency [9]: inactive

C[Si]1(C)O[Si](C)(C)O[Si](C)(C)O1
Potency [1]: inactive | Potency [2]: inactive | Potency [3]: inactive | Potency [5]: inactive | Potency [8]: inactive | Potency [7]: inactive | Potency [9]: inactive

CC1CN(c2cc3c(cc2F)c(=O)c(C(=O)O)cn3-c2ccc(F)cc2F)CCN1 (stereo not drawn)
activity change, negative = cytotoxicity [1]: 6.15% [at 8.39 µM] | viability change, negative = cytotoxic [2]: 6.65% [at 8.39 µM] | activity change, negative = inhibition [4]: -1% [at 8.39 µM] | outcome [10]: inactive | activity change, negative = inhibition [5]: -3.12% [at 8.39 µM] | activity change, negative = cytotoxicity [6]: -1.14% [at 8.39 µM] | viability change, negative = cytotoxic [8]: -8.68% [at 8.39 µM] | viability change, negative = cytotoxic [7]: 5.63% [at 8.39 µM] | activity change [9]: 0.373% [at 8.39 µM, hits give high values]

CCOC(=O)C(C)Oc1ccc(Oc2nc3ccc(Cl)cc3o2)cc1 (stereo not drawn)
Potency [1]: inactive | Potency [2]: inactive | Potency [3]: inactive | Potency [5]: inactive | Potency [6]: inactive | Potency [8]: inactive | Potency [7]: inactive | Potency [9]: inactive

Source: PubChem BioAssay (Tox21)
